Measurements reported in PubChem BioAssay.

Key:
[1] = system: Human papillomavirus type 1a protein E7 (residues 44-93); assay: small molecules binding HPV E7 44-93 – biochemical, small-molecule microarray, residues 44-93, 635 nm fluorescence, primary screen (AID 1108); settings: fluorescence 635 nm, higher = more signal;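 note: E7 fragment applied at 1 µg/mL in TBST for 1 h at 4 C; score combines spot fluorescence with its signal to noise ratio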
[2] = hepatitis C replication reporter changes, two-sided – Huh7 cells, luciferase reporter, HCV replication inhibitor project, primary screen (AID 1109); settings: Huh7 HCV replicon luciferase reporter, 48 h; higher = more signal;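 note: huh7 hepatoma cells harbouring a luciferase neomycin HCV replicon reporter; luciferase luminescence as measure of HCV replicon replication; test concentration not given here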
[3] = target: Left-right determination factor 2 (Homo sapiens) (UniProt O00292); assay: small molecules binding LEFTY2 protein – biochemical, small-molecule microarray, 635 nm fluorescence scan, primary screen (AID 1110); settings: higher = more signal
Sequence of Left-right determination factor 2 (Homo sapiens) (O00292 whole entry, looked up): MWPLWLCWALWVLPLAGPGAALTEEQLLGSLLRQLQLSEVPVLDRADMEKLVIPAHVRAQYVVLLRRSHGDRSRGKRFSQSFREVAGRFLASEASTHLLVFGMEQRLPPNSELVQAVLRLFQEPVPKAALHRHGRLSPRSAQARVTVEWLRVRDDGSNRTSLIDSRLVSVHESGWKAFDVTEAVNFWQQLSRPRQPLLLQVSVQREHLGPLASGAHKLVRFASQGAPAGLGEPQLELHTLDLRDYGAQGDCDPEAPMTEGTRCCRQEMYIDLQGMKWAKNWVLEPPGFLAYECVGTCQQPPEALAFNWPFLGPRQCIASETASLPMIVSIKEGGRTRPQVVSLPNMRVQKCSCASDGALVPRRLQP

[4] = target: Calmodulin-1 (Homo sapiens) (UniProt P0DP23); assay: small molecules binding calmodulin-1 with EGTA – biochemical, small-molecule microarray, Cy5-labelled CALM1, profiling panel (AID 1111); settings: Cy5-CALM1 binding fluorescence, higher = more signal;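 note: labelled calmodulin applied in Tris saline Tween buffer holding calcium plus EGTA and DTT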
[5] = target: Calmodulin-1 (Homo sapiens) (UniProt P0DP23); assay: small molecules binding Ca-loaded calmodulin-1 – biochemical, small-molecule microarray, Cy5-labelled CALM1, plus calcium, artefact control for SMM control-protein annotation, profiling panel (AID 1112); settings: Cy5-CALM1 binding fluorescence, higher = more signal;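 note: score merges spot fluorescence with signal to noise from triplicate slides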
[6] = probe aWnt5a binding to arrayed compounds – biochemical, biotinylated probe, 635/667 nm fluorescence, primary screen (AID 1113); settings: small-molecule microarray, higher = more signal;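 note: score merges 667 nm fluorescence intensity with signal-to-noise per printed feature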
[7] = probe aShh binding to arrayed compounds – biochemical, biotinylated probe, 635/667 nm fluorescence, primary screen (AID 1114); settings: small-molecule microarray, higher = more signal;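 note: probe is biotin-labelled aShh protein from a stem cell growth factor screen; measures binding of labelled protein to compounds printed on the slide; score merges feature fluorescence at 667 nm with signal-to-noise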
[8] = probe aNog binding to arrayed compounds – biochemical, biotinylated probe, 635/667 nm fluorescence, primary screen (AID 1115); settings: small-molecule microarray, higher = more signal;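 note: probe is biotinylated aNog protein used at 0.15 µg/mL for 1 h at 4 C; z-score combines 667 nm fluorescence of each spot with its signal to noise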
[9] = target: Torsin-1A-interacting protein 1 (Homo sapiens) (UniProt Q5JTV8); assay: compound microarray binding of lysate hLAP1 – cell lysate, small-molecule microarray, COS7 lysate, 635/667 nm fluorescence, primary screen (AID 1116); settings: 635 nm fluorescence, higher = more signal
Sequence of Torsin-1A-interacting protein 1 (Homo sapiens) (Q5JTV8 whole entry, looked up): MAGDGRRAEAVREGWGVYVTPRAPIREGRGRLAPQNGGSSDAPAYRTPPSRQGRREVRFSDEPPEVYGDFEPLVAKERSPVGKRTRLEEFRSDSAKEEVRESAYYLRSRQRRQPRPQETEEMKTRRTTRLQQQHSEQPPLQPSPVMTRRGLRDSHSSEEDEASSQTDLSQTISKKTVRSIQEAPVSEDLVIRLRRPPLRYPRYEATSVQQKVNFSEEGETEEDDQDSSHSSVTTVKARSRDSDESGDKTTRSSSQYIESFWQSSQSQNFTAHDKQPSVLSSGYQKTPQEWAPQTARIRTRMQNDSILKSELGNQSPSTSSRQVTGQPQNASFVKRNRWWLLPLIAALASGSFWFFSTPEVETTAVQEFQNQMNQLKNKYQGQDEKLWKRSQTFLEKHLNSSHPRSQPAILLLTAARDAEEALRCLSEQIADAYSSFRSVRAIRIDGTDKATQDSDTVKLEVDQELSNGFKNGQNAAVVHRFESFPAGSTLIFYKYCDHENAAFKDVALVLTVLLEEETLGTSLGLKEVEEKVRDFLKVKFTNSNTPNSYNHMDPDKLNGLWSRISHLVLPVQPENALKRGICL

[10] = target: Alpha-bungarotoxin (Bungarus multicinctus) (UniProt P60615); assay: compounds binding labelled alpha-BTX control protein – biochemical, small-molecule microarray, Alexa647 label, 635/667 nm fluorescence, artefact control for SMM control protein annotation, profiling panel (AID 1117); settings: alpha-BTX-A647 binding fluorescence, higher = more signal
Sequence of Alpha-bungarotoxin (Bungarus multicinctus) (P60615 whole entry, looked up): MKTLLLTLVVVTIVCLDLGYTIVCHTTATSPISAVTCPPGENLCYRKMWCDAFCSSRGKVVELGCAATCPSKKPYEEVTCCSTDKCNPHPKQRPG

SMILES	composite z-score [1]	z-score [2]	composite z-score [3]	composite z-score [4]	composite z-score [5]	composite z-score [6]	composite z-score [7]	composite z-score [8]	composite z-score [9]	composite z-score [10]
CCCCN1CC=CC23O[C@@H]4/C=C\CCCOC(=O)C4[C@H]2C(=O)N(CCCO)[C@@H]3C1=O (stereo not given in full)	0.498	-0.381	-1.08	-0.692	-0.298	-0.124	-0.0211	0.13	2.1	-0.803
CCCCN1CC=CC23O[C@@H]4C=CCCOC(=O)C4[C@H]2C(=O)N(CCCCCO)[C@@H]3C1=O (stereo not given in full)	-0.977	-0.698	-0.646	-0.107	-0.589	-0.208	-0.138	-0.033	-0.865	0.0086
C=CCOC(=O)[C@H]1[C@@H]2C(=O)O[C@@H](c3ccccc3)[C@@H](c3ccccc3)N2[C@@H](c2ccc(OCCOC(=O)[C@H]3C[C@H]4C(=O)N[C@@H](CCCCN(C)C)C(=O)N4[C@H]3c3cccc(OCCO)c3)cc2)[C@]12C(=O)Nc1ccc(I)cc12	1.4	-2.45	0.713	-0.0131	-0.12	0.108	0.0671	1.18	0.811	1.27
COc1cc2c(cc1O)C(c1cccs1)N(Cc1ccc([N+](=O)[O-])o1)CC2 (stereo not given)	0.665	-0.213	-0.333	1.5	0.33	-0.0303	0.155	1.19	-0.194	0.766
CC=CC(O)C1C=CC2C(=O)N(C)C(=O)C2N1N(c1ccccc1)c1ccccc1 (stereo not given)	-1.28	-0.332	0.36	-0.54	-1.3	-0.104	-0.0769	-0.0281	1.13	0.721
O=C(CS)NCCCCCNC(=O)[C@H]1C[C@H]2C(=O)NCC(=O)N2[C@H]1c1ccc(O)cc1	-1.12	0.464	-0.55	-0.0906	-0.0879	-0.256	-0.214	-0.175	-0.736	-0.129
COCC(=C=CC[C@H](O)c1cccc(OCCO)c1)C[C@H](O)c1cc(Cl)cc(Cl)c1O	1.37	-0.566	0.578	-0.0781	-0.821	-0.0478	0.0639	-0.328	1.12	0.0872
C#CCN1[C@H](/C=C/C2CC2)[C@H](Cc2ccccc2)OC(=O)[C@@H]1Cc1ccccc1	-0.306	-2.87	0.294	-0.707	-0.414	-0.164	-0.0066	-0.401	0.0223	0.106
O=C(CS)NCCCCCNC(=O)[C@@H]1C[C@@H]2C(=O)NCC(=O)N2[C@@H]1c1ccc(O)cc1	0.722	0.627	0.31	-0.0523	-0.109	-0.165	-0.0709	-0.122	-0.0104	-0.581
CN(C)CCCCCCNC(=O)[C@@H]1C[C@@H]2C(=O)N3CCC[C@H]3C(=O)N2[C@@H]1c1ccc(O)cc1	1.42	1.49	1.5	-1.95	-1.42	-0.062	0.42	-0.364	2.23	2.36
CC(C)OC(=O)C=C1C[C@@H](c2cccc(Cl)c2)O[C@@H](c2cccc(Cl)c2)O1	0.597	-0.825	-0.869	1.39	1.05	-0.0735	-0.0035	-0.43	1.58	0.381
O=C(NCCN1CCOCC1)[C@@H]1c2ccccc2C(=O)N(Cc2cc(C(F)(F)F)cc(C(F)(F)F)c2)[C@H]1c1ccc(CO)cc1	1.35	-1.16	-0.775	-0.253	-0.198	-0.0161	0.123	0.0763	-0.729	2.1
C[N+](C)(C)CCCC[C@@H]1NC(=O)[C@H]2C[C@@H](C(=O)NCCCCCCNC(=O)CS)[C@@H](c3ccc(O)cc3)N2C1=O	-1.07	-0.237	-1.4	-0.493	0.55	-0.178	-0.138	-0.0604	1.51	0.539
COc1ccc([C@H]2C[C@H]3C(Br)=C[C@@]2(CO)C(=O)[C@]32CO2)cc1	-0.368	-2.02	0.122	-0.282	-0.38	0.0286	-0.262	-0.0827	0.291	0.0471
COCCOC(=O)N1C(=O)[C@@]2(c3cc(C#CC4(O)CCCCCC4)ccc31)[C@H](C(=O)Nc1nc3ccccc3s1)[C@H]1C(=O)O[C@H](c3ccccc3)[C@H](c3ccccc3)N1[C@@H]2c1ccccc1OCCO	-0.441	-1.66	0.555	1.71	0.926	-0.0165	0.321	0.546	0.547	2.37
COCCOC(=O)N1C(=O)[C@@]2(c3cc(C#CC4=CCCCC4)ccc31)[C@H](c1ccc(OCCO)cc1)N1[C@H](c3ccccc3)[C@H](c3ccccc3)OC(=O)[C@H]1[C@@H]2C(=O)N1CCc2cc(OC)c(OC)cc2C1	1.24	-0.829	1	0.933	0.43	0.139	0.0611	0.121	1.71	0.595

SMILES	composite z-score [1]	z-score [2]	composite z-score [3]	composite z-score [4]	composite z-score [5]	composite z-score [6]	composite z-score [7]	composite z-score [8]	composite z-score [9]	composite z-score [10]
CCCC[C@@H]1C[C@H]1[C@@H](NC(=O)c1cccnc1)c1ccc(Cl)cc1	-1.05	-2.14	-2.99	0.867	1.69	-0.191	-0.509	0.526	-0.553	-1.36
C=CCNC(=O)[C@@H]1[C@H]2C(=O)O[C@H](c3ccccc3)[C@H](c3ccccc3)N2[C@H](c2ccc(OCCO)cc2)[C@@]12C(=O)N(C(=O)OCCOC)c1ccc(C#CCNC(N)=O)cc12	0.79	-0.635	0.735	0.597	0.386	0.0136	0.275	-0.42	0.55	1.53
COc1ccc([C@H]2C[C@H]3C(I)=C[C@@H]2C(=O)[C@]32CO2)cc1	-1.2	-3.32	0.178	-0.978	-1.53	-0.222	-0.407	-0.1	0.498	0.957
CCCC(=O)N(CCc1c[nH]c2ccccc12)[C@@H]1CC(C(=O)NCCO)=C[C@H](Oc2c(I)cc(CO)cc2OC)[C@H]1O	0.434	0.354	0.362	-0.0781	-0.36	-0.129	-0.221	-0.234	0.0957	-0.0162
COC(=O)[C@@]1(Cc2ccc(OC)cc2)[C@H]2c3cc(C(=O)N4CCCC4)n(CCCNc4ncc(C(F)(F)F)cc4Cl)c3C[C@H]2CN1C(=O)c1ccccc1	0.958	-2.32	0.0792	1.33	0.74	0.901	0.76	-0.447	-0.0323	0.884
C=CCNC(=O)[C@H]1[C@@H]2C(=O)O[C@@H](c3ccccc3)[C@@H](c3ccccc3)N2[C@@H](c2ccc(OCCO)cc2)[C@]12C(=O)Nc1ccc(C#CCC(C(=O)OC)C(=O)OC)cc12	0.694	-2.22	1.37	0.832	0.478	0.0805	-0.254	-0.126	0.357	1.34
COCCOC(=O)N1C(=O)[C@@]2(c3cc(C#CC4(O)CCCCCC4)ccc31)[C@H](c1ccccc1OCCO)N1[C@H](c3ccccc3)[C@H](c3ccccc3)OC(=O)[C@H]1[C@@H]2C(=O)N1CCc2cc(OC)c(OC)cc2C1	1.43	-2.42	0.21	1.26	0.57	-0.0704	-0.0289	0.268	1.24	1.97
CCCNC(=O)[C@@H]1c2ccccc2C(=O)N(Cc2ccccc2OC)[C@H]1c1ccc(CO)cc1	1.46	-1.12	0.146	1.07	0.485	-0.0512	-0.173	0.57	0.239	1.25
CCCCN1CC=CC23O[C@@H]4/C=C\CCCOC(=O)C4[C@H]2C(=O)N(CCCCCO)[C@@H]3C1=O (stereo not given in full)	-0.766	-0.895	-0.68	-0.803	-1.24	-0.172	-0.221	-0.357	0.328	-0.509
CC(=CC1CCCCC1)[C@@H](NC(=O)c1cccnc1)c1ccc(-c2ccccc2)cc1	0.0493	-2.14	-0.405	0.139	0.735	-0.13	-0.0403	0.747	-0.217	-0.124
CC(C)CNC(=O)[C@@]1(Cc2ccccc2I)c2ccccc2C(=O)N(Cc2ccccc2C(F)(F)F)[C@H]1c1ccc(CO)cc1	0.476	-0.908	-1.3	-0.512	-0.157	-0.176	1.98	0.978	0.146	-0.124
Cc1ccc(C2C3C(=O)CC4C(=O)N(c5ccccc5)C(=O)C4C3CN2S(=O)(=O)c2ccc(C)cc2)cc1 (stereo not given)	0.808	-0.418	0.0699	1.33	0.531	0.374	0.343	-0.308	1.66	0.644
CS(=O)(=O)CCOC(=O)C1=CC(CCCO)=CC(C2CC2)N(Cc2cc3c(cc2Br)OCO3)C=C1C(=O)OCCS(C)(=O)=O (stereo not given)	1.07	-1.2	-0.0224	0.331	-0.0113	-0.0192	-0.0035	0.357	1.11	0.598
C[C@H]1C2[C@H](Cc3ccccc3)NC(=O)[C@]23C(=O)NCC(=O)N2CCC[C@H]2C(=O)NC/C=C/CCC/C=C/C3[C@@H]2O[C@]12C (stereo not given in full)	-0.484	0.478	-0.693	-0.738	-1.2	-0.0075	-0.138	-0.387	-0.106	-0.65
COC(=O)c1c(CC[C@@H](CO)NC(=O)N[C@@H](Cc2ccccc2)Cn2cc(-c3ccccn3)nn2)oc(C(=O)N2CCOCC2)c1C(=O)OC	-0.593	0.209	0.0348	-0.194	0.0715	-0.204	0.0796	0.151	0.167	0.0762
